Hit rate of the full screen: of about 4,100 compounds, about 1,600 (39%) were called active. Another 25% or so got no clear call; they are omitted. Calls follow the shape of the dose curve; as a rule, active = well fitted inhibition curve with a large enough effect; inconclusive = small, poorly fitted or top-dose-only effect; inactive = no such curve, though single readings can be large or run the other way. This is one part of the list.
test: qHTS Validation assay for Inhibitors of Plasmodium falciparum Dd2 growth in vitro; also: nearly all actives have a fitted effect of over 70% in size; conditions: P. falciparum Dd2 in RBCs, SYBR Green growth, 72 h; series mostly up to 28.7 µM; activity change, negative = inhibition: at the top concentration
Method in brief: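 P. falciparum Dd2-infected red blood cells (2.5% hematocrit, 0.3% parasitemia) grown 72 h at 37 °C under 5% O2 with compounds in a titration, 29 uM to 0.5 nM final. Growth read as SYBR Green-1 fluorescence after ~16 h lysis; artesunate 300 nM as positive control.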
% is scaled to controls: 0 for no effect and ±100 for the full control effect; potency is read from the fitted curve at half-maximal effect.

SMILES	Potency	activity change, negative = inhibition
C/C(=N\OCc1cccc(C(=O)O)c1)c1ccc(Cl)cc1		6.57% (inactive)
COc1cc2nc(SCc3ccc(F)cc3)n3nc(CCn4c(C)nc5ccccc54)nc3c2cc1OC	2.99 µM (active)	
COc1ccc(-c2cnc([C@@H]3COCCN3Cc3ccccc3O)[nH]2)cc1	17.2 µM (active)	
COc1cccc(C2=C(C(C)=O)Sc3nnc(C4CCCCC4)n3N2C(C)=O)c1	4.73 µM (active)	
O=C1CC2(CCN(CC3CCCCC3)CC2)Oc2cc(Cl)ccc21	1.5 µM (active)	
Cn1cnc2ccc(-c3cccc(O)c3)nc2c1=O	6.11 µM (active)	
COc1ccc(CN(C)C2CCc3nn(C)c(=O)n3CC2)cc1Cn1cccn1 (stereo not drawn)		12.6% (inactive)
COc1ccccc1C(=O)N1CCCN(c2nnc3cccc(C)n23)CC1		9.24% (inactive)
CC(Oc1ccccc1)C(=O)NC1CCN(c2cc(C(F)(F)F)ncn2)CC1 (stereo not drawn)		-10.9% (inactive)
COC(=O)C1=C(C)NC(C)=C(C(=O)OCCCN2CCC(c3ccccc3)(c3ccccc3)CC2)C1c1cccc([N+](=O)[O-])c1 (stereo not drawn)	2.99 µM (active)	
Cc1cc(C)c2oc(=O)cc(CN3CCCCC3)c2c1	13.3 µM (active)	
CC(OC(=O)CCc1cc(C(C)(C)C)c(O)c(C(C)(C)C)c1)C(=O)NC1CC1 (stereo not drawn)	4.73 µM (active)	
CCc1cc2c(=O)c(-c3cnn(-c4ccccc4)c3)c(C)oc2c(CN2CCCCC2)c1O	1.33 µM (active)	
O=C(NCC1CCCCC1)c1cc2ccccc2cc1O	9.44 µM (active)	
O=C1NCCCCCN(C(=O)CC2CCCC2)[C@@H]2C[C@@H](C(=O)N3CCc4ccccc4C3)C[C@H]12		-34.7% (inactive)
CCCCOC(=O)N1CCC(N2CCCC(C(=O)N3CCOCC3)C2)CC1 (stereo not drawn)		35% (inactive)
CC(=O)Nc1ccc(NC(=O)c2c(C)oc3ccn(Cc4ccc(F)cc4)c(=O)c23)cc1	10.6 µM (active)	
Nc1cc[n+](CC(=O)c2ccc3c(c2)OCCO3)cc1	13.3 µM (active)	
COc1ccccc1CNS(=O)(=O)c1ccc2c(c1)CC(=O)N2C		-10.4% (inactive)
CCC(C)NC(=O)CSc1nc2cc3c(cc2c(=O)n1CCCC(=O)NCc1ccc2c(c1)OCO2)OCO3 (stereo not drawn)		35.5% (inactive)
OC(CNC1CCCCCC1)COc1cccc2ccccc12 (stereo not drawn)	1.88 µM (active)	

SMILES	Potency	activity change, negative = inhibition
O=C(c1ccc(F)cc1)N1CCn2c(nnc2-c2ccccc2)C1		0% [at 43.1 µM] (inactive)
CCCn1c(=N)c(C(=O)NCc2ccc3c(c2)OCO3)cc2c(=O)n3cccc(C)c3nc21	10.6 µM (active)	
O=C(O)c1ccc(S(=O)(=O)N(Cc2cccs2)CC2CCCO2)cc1 (stereo not drawn)		0.601% (inactive)
COC[C@@H]1CN(C(=O)c2cc3ccccc3[nH]2)C[C@H]1c1ccncc1		-20.6% (inactive)
O=C(Nc1ccc(C(F)(F)F)cc1)N1CCN(c2ccnc3cc(Cl)ccc23)CC1	5.31 µM (active)	
COc1ccc(NC(=O)c2sc3nc4c(c(-c5ccc(OC)cc5)c3c2N)C(=O)CC(C)(C)C4)cc1	1.88 µM (active)	
CS(=O)(=O)c1ccc(C(=O)Nc2ccc(-c3nc4ccccc4[nH]3)cc2)cc1	7.5 µM (active)	
O=S(=O)(c1ccc(F)cc1)N1CCN(C(=S)NCCc2ccccc2)CC1	5.96 µM (active)	
COC(CSc1nc(N)c2c3c(sc2n1)CN(C)CC3)OC		3.33% (inactive)
CCOc1ccc(C2Cn3nnc(-c4nc(-c5ccsc5)no4)c3CO2)cc1 (stereo not drawn)		12.1% (inactive)
COc1ccc(CN2C(=O)COC[C@@H]2[C@H](O)c2ccc(NC(=O)c3ccc(C(C)(C)C)cc3)cc2)cc1	2.11 µM (active)	
Cc1ccccc1Nc1nc(-c2cccnc2)cs1	9.44 µM (active)	
Cc1c(N/N=C(\C#N)C(=O)c2ccccc2)c(=O)n(-c2ccccc2)n1C	6.68 µM (active)	
COc1ccc(-c2[nH]nc3ncc(-c4cccnc4)nc23)cc1F	3.85 µM (active)	
O=C(Nc1nc2ccccc2n1Cc1ccccc1)c1ccc(COc2ccccc2[N+](=O)[O-])o1	16.8 µM (active)	
CC1(C)Cc2nc3sc4c(SCC(=O)O)ncnc4c3cc2CO1		-5.19% (inactive)
COc1ccc(C(=O)N[C@@H]2CCC[C@@H]2C(=O)NC(C)C)cc1		-18.7% (inactive)
Brc1ccc(-c2ccnc3nc(-c4cccs4)nn23)s1		-16.3% (inactive)
CCOC(=O)c1cc(C)n(CC2CCC(C(=O)Nc3cccc(Cl)c3)CC2)c1C (stereo not drawn)	8.41 µM (active)	
CN(C)C(=O)N1CCCC(C(=O)NCc2nc(C3CCCCC3)no2)C1 (stereo not drawn)		36.9% (inactive)
O=C([C@@H]1C[C@H](Oc2ccccc2)CN1C(=O)c1cc2ccccc2[nH]1)N1CCCC1		-12.6% (inactive)

SMILES	Potency	activity change, negative = inhibition
Clc1ccc(NNc2ccnc3cc(Cl)ccc23)cc1	1.5 µM (active)	
COc1ccc(Nc2cc(C)c3cc(NC(=O)c4cc(OC)cc(OC)c4)ccc3n2)cc1	0.75 µM (active)	
COc1ccc(C(=O)OCCc2cc3ccccc3c(=O)o2)cc1		24.1% (inactive)
CN(Cc1cc(-c2cccnc2)no1)C(=O)C1COc2ccccc2C1 (stereo not drawn)		23.1% (inactive)
Cc1ccc(Nc2nc3nonc3nc2Nc2cccc(C(F)(F)F)c2)cc1Cl	2.11 µM (active)	
Cc1ccc(Cl)cc1N1CCN(Cc2cc3c(cc2O)CCC3)CC1	0.188 µM (active)	
CC(=O)N1CCc2cc(Br)cc(S(=O)(=O)N3CCCCC3)c21	5.96 µM (active)	
Cc1ccc(-c2onc3ccc(C(=O)O)cc23)cc1		19.2% (inactive)
CCC(=O)N1CCc2cc(S(=O)(=O)NCCC(=O)Nc3ccc(OC)c(Cl)c3)ccc21		50.2% (inactive)
CCOc1ccccc1NC(C)C(=O)Nc1cc(C(F)(F)F)ccc1N1CCOCC1 (stereo not drawn)	2.66 µM (active)	
CC1CC(C)CN(C(=O)c2ccc3ccccc3c2)C1 (stereo not drawn)	2.37 µM (active)	
Cc1cccc(CNC(=O)Cn2nc(C)c3nn(-c4ccc(Cl)cc4)c(C)c3c2=O)c1		33.4% (inactive)
Cc1cc(OC(C)C(=O)NCCc2c[nH]c3ccccc23)c2c(C)cc(=O)oc2c1 (stereo not drawn)	2.66 µM (active)	
COc1ccc(/C=C\c2onc(C)c2S(=O)(=O)N2CCC(C(=O)Nc3ccc(C)cc3C)CC2)cc1	0.842 µM (active)	
COc1cc(NC(=O)CSc2nc(-c3ccccc3)no2)cc(OC)c1	2.37 µM (active)	
Cc1cc(O)c(-c2cc(C(=O)Nc3ccc(S(=O)(=O)N4CCOCC4)cc3)[nH]n2)cc1C	1.68 µM (active)	
CC(C)Cc1cc(C(=O)Nc2cc(Br)ccc2O)no1	4.73 µM (active)	
Cc1ccc(C)c(-n2c(-c3ccc(Br)cc3)csc2=NC(=O)c2ccccc2F)c1	4.73 µM (active)	
CCOC(=O)C1=C(C)NC(=S)N(C(C)=O)C1c1ccc(Cl)cc1 (stereo not drawn)		-15% (inactive)
CCc1cccc(OC2CN(C(=O)C3CCCN(CC(N)=O)C3)C2)c1 (stereo not drawn)		47.6% (inactive)
O=C(Oc1c(CN2CCOCC2)cc(Cl)c2cccnc12)c1ccccc1Br	7.5 µM (active)	
